Laboratory results published in PubChem BioAssay (EPA / NIEHS).
Values joined by “and” are separate entries in the source; they are usually repeats but may differ in a detail not shown here. Equal values may be shown once. Where a structure was tested more than once in an assay, its records may differ in their call. Active and inactive are the calls of the source. The calls were made as follows: active = hit-call score of the fitted dose curve at least 0.9, where 1 is the maximum; inactive = score below 0.9.

read-out: CD40, CD40 (gene 958); assay: BSK_IMphg_CD40: BioMAP Diversity Plus: IMphg Assay for CD40 Biomarker Activity (AID 2284288); settings: primary human endothelial cells with macrophages
Procedure: BSK_IMphg is a cell-based, multiplexed-readout assay that uses venular endothelial cells and macrophages, a human vascular primary cell, with measurements taken at 24 hours after chemical dosing in a microplate: 96-well plate.BSK_IMphg_CD40 is an assay component measured in the BSK_IMphg assay. It measures CD40 antibody related to regulation of gene expression using ELISA technology.Data from the assay component BSK_IMphg_CD40 was analyzed at the endpoint, BSK_IMphg_CD40, in the positive analysis fitting direction relative to DMSO as the negative control and baseline of activity. Using a type of binding reporter, gain or loss-of-signal activity can be used to understand protein changes. To generalize the intended target to other relatable targets, this assay endpoint is annotated to the 'cytokine' intended target family, where the subfamily is 'inflammatory factor'.
The levels of cell surface (or secreted, indicated by the prefix "s") biomarker endpoints were measured by ELISA. Overt cytotoxicity to cells in confluent adherent cultures (all systems other than the BT system) was assessed by measuring total protein levels using sulforhodamine B (SRB) staining in parallel cultures at the time of biomarker measurements, indicated as SRB endpoints. For proliferation assays for adherent cell types, individual cell types are cultured at sub-confluence and relative cell numbers quantified by SRB staining at time points optimized for each system (48 h: 3C and CASM3C systems; 72 h: BT and HDF3CGF systems; 96 h: SAg system). SRB was performed by staining cells with 0.1% SRB after fixation with 10% TCA and reading wells at 560 nm.Viability and proliferation of PBMC (T cells) was quantified by Alamar Blue reduction for the SAg and BT systems. For PBMC viability (referred to as PBMC Cytotoxicity within the assay endpoint names), cells were plated (75,000/well in a 96-well plate) and then chemical samples added for 1 h before addition of activators, SEB and TSST-1 (20 ng/mL final concentration each). Cells were incubated for 90 h. Then, Alamar Blue (20 uL/well) (Invitrogen, Cat DAL1100) was added for 6 h, and the plates were read with a fluorescence microplate reader at 546/580 nm (excitation/emission). For PBMC proliferation, cells were plated and activated as above but incubated for only 16 h prior to addition of Alamar Blue. Plates were read after 6 h.

E-selectin (Homo sapiens), sequence (P16581 whole entry, looked up): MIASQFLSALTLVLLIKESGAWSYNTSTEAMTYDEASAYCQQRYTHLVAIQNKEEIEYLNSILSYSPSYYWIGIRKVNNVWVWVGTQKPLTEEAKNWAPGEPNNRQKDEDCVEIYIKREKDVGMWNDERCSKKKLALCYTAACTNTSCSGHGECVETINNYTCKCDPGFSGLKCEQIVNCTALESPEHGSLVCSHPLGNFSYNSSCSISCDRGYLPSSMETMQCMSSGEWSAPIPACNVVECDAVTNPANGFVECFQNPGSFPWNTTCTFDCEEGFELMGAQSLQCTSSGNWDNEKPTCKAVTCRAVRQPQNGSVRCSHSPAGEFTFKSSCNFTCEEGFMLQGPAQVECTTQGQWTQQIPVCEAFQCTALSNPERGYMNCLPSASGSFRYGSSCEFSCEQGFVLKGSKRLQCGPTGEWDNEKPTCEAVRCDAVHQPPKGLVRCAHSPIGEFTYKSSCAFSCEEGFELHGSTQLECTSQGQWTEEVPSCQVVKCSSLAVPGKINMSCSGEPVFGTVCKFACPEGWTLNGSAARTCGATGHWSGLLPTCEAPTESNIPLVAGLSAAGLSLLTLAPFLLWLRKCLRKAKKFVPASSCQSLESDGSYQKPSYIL

Structure (SMILES) | AC50 | outcome
C=C(F)C(=O)OC(C(F)(F)F)C(F)(F)F | 5.95 µM (active) | inactive
OCC(F)(OC(F)(F)C(F)(OC(F)(F)C(F)(F)C(F)(F)F)C(F)(F)F)C(F)(F)F (stereo not drawn) | – | inactive
O=S(=O)(O)C(F)(F)C(F)(F)OC(F)(F)C(F)(F)F | – | inactive
C=C(C)C(=O)OCCC(F)(F)C(F)(F)C(F)(F)C(F)(F)C(F)(F)C(F)(F)C(F)(F)C(F)(F)F | 2.53 µM (active) | inactive
O=C(O)C(F)(F)OC(F)(F)C(F)(F)OC(F)(F)C(F)(F)C(F)(F)C(F)(F)F | 30 µM (active) | inactive
O=C(O)C(F)(F)C(F)(F)C(F)(F)C(F)(F)C(F)(F)C(F)(F)C(F)(F)C(F)F | – | inactive

read-out: Interleukin-1 alpha (IL1a), IL1A (gene 3552); assay: BSK_IMphg_IL1a: BioMAP Diversity Plus: IMphg Assay for Interleukin-1 alpha (IL1a) Biomarker Activity (AID 2284290); settings: primary human endothelial cells with macrophages
In short: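 IL-1α is quantified by ELISA at 24 h in the endothelial/macrophage IMphg co-culture, with gain of signal fitted relative to DMSO. Parallel SRB total-protein staining flags overt toxicity.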

Structure (SMILES) | outcome
C=C(F)C(=O)OC(C(F)(F)F)C(F)(F)F | inactive
OCC(F)(OC(F)(F)C(F)(OC(F)(F)C(F)(F)C(F)(F)F)C(F)(F)F)C(F)(F)F (stereo not drawn) | inactive
O=S(=O)(O)C(F)(F)C(F)(F)OC(F)(F)C(F)(F)F | inactive
C=C(C)C(=O)OCCC(F)(F)C(F)(F)C(F)(F)C(F)(F)C(F)(F)C(F)(F)C(F)(F)C(F)(F)F | inactive
O=C(O)C(F)(F)OC(F)(F)C(F)(F)OC(F)(F)C(F)(F)C(F)(F)C(F)(F)F | inactive
O=C(O)C(F)(F)C(F)(F)C(F)(F)C(F)(F)C(F)(F)C(F)(F)C(F)(F)C(F)F | inactive

read-out: E-selectin (Homo sapiens) (UniProt P16581); assay: BSK_IMphg_ESelectin: BioMAP Diversity Plus: IMphg Assay for Eselectin Biomarker Activity (AID 2284291); settings: primary human endothelial cells with macrophages
In short: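 Analysed against DMSO baseline in the positive fitting direction, this endpoint is an ELISA read of E-selectin. It comes from human venular endothelial cells co-cultured with macrophages, sampled 24 h post-dose.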

Structure (SMILES) | outcome | AC50
C=C(F)C(=O)OC(C(F)(F)F)C(F)(F)F | inactive | –
OCC(F)(OC(F)(F)C(F)(OC(F)(F)C(F)(F)C(F)(F)F)C(F)(F)F)C(F)(F)F (stereo not drawn) | – | 5.64 µM (active) and 3.5 µM (active)
O=S(=O)(O)C(F)(F)C(F)(F)OC(F)(F)C(F)(F)F | inactive | –
C=C(C)C(=O)OCCC(F)(F)C(F)(F)C(F)(F)C(F)(F)C(F)(F)C(F)(F)C(F)(F)C(F)(F)F | inactive | –
O=C(O)C(F)(F)OC(F)(F)C(F)(F)OC(F)(F)C(F)(F)C(F)(F)C(F)(F)F | inactive | –
O=C(O)C(F)(F)C(F)(F)C(F)(F)C(F)(F)C(F)(F)C(F)(F)C(F)(F)C(F)F | inactive | –

read-out: not listed separately; assay: BSK_IMphg_SRB: Viability Assessment in the BioMAP Diversity Plus: IMphg Assay (AID 2284292); settings: primary human endothelial cells with macrophages;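 also: measured one day after compound addition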
In short: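 SRB viability endpoint: cultures of human endothelial cells plus macrophages fixed with 10% TCA, stained with 0.1% SRB, read at 560 nm 24 h post-dosing. Only gain-of-signal fitted, relative to DMSO.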

Structure (SMILES) | outcome | AC50
C=C(F)C(=O)OC(C(F)(F)F)C(F)(F)F | inactive | –
OCC(F)(OC(F)(F)C(F)(OC(F)(F)C(F)(F)C(F)(F)F)C(F)(F)F)C(F)(F)F (stereo not drawn) | inactive | 6.17 µM (active)
O=S(=O)(O)C(F)(F)C(F)(F)OC(F)(F)C(F)(F)F | inactive | –
C=C(C)C(=O)OCCC(F)(F)C(F)(F)C(F)(F)C(F)(F)C(F)(F)C(F)(F)C(F)(F)C(F)(F)F | inactive | –
O=C(O)C(F)(F)OC(F)(F)C(F)(F)OC(F)(F)C(F)(F)C(F)(F)C(F)(F)F | inactive | –
O=C(O)C(F)(F)C(F)(F)C(F)(F)C(F)(F)C(F)(F)C(F)(F)C(F)(F)C(F)F | inactive | –

read-out: Macrophage colony-stimulating factor (MCSF), CSF1 (gene 1435); assay: BSK_IMphg_MCSF: BioMAP Diversity Plus: IMphg Assay for Macrophage colony-stimulating factor (MCSF) Biomarker Activity (AID 2284293); settings: primary human endothelial cells with macrophages
In short: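 M-CSF was measured by ELISA in human venular endothelial cell/macrophage co-cultures dosed for 24 hours. Sulforhodamine B staining of parallel cultures assessed cytotoxicity; data fitted against DMSO baseline.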

Structure (SMILES) | outcome
C=C(F)C(=O)OC(C(F)(F)F)C(F)(F)F | inactive
OCC(F)(OC(F)(F)C(F)(OC(F)(F)C(F)(F)C(F)(F)F)C(F)(F)F)C(F)(F)F (stereo not drawn) | inactive
O=S(=O)(O)C(F)(F)C(F)(F)OC(F)(F)C(F)(F)F | inactive
C=C(C)C(=O)OCCC(F)(F)C(F)(F)C(F)(F)C(F)(F)C(F)(F)C(F)(F)C(F)(F)C(F)(F)F | inactive
O=C(O)C(F)(F)OC(F)(F)C(F)(F)OC(F)(F)C(F)(F)C(F)(F)C(F)(F)F | inactive
O=C(O)C(F)(F)C(F)(F)C(F)(F)C(F)(F)C(F)(F)C(F)(F)C(F)(F)C(F)F | inactive

read-out: Interleukin-10 (IL10), IL10 (gene 3586); assay: BSK_IMphg_IL10: BioMAP Diversity Plus: IMphg Assay for Interleukin-10 (IL10) Biomarker Activity (AID 2284294); settings: primary human endothelial cells with macrophages
In short: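 IL-10 read by ELISA after 24 h chemical exposure of primary human venular endothelial cell/macrophage cocultures, with DMSO as baseline. Parallel SRB staining (560 nm) gauged overt cytotoxicity.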

Structure (SMILES) | outcome | AC50
C=C(F)C(=O)OC(C(F)(F)F)C(F)(F)F | inactive | –
OCC(F)(OC(F)(F)C(F)(OC(F)(F)C(F)(F)C(F)(F)F)C(F)(F)F)C(F)(F)F (stereo not drawn) | inactive | 3.33 µM (active)
O=S(=O)(O)C(F)(F)C(F)(F)OC(F)(F)C(F)(F)F | – | 47.8 µM (active) and 44.1 µM (active)
C=C(C)C(=O)OCCC(F)(F)C(F)(F)C(F)(F)C(F)(F)C(F)(F)C(F)(F)C(F)(F)C(F)(F)F | inactive | –
O=C(O)C(F)(F)OC(F)(F)C(F)(F)OC(F)(F)C(F)(F)C(F)(F)C(F)(F)F | – | 46.5 µM (active) and 49.5 µM (active)
O=C(O)C(F)(F)C(F)(F)C(F)(F)C(F)(F)C(F)(F)C(F)(F)C(F)(F)C(F)F | – | 47.1 µM (active) and 57.5 µM (active)

read-out: not listed separately; assay: BSK_IMphg_SRB.Mphg: Macrophage Viability Assessment in the BioMAP Diversity Plus: IMphg Assay (AID 2284295); settings: primary human endothelial cells with macrophages
In short: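 Cytotoxicity read-out: parallel cultures fixed with 10% TCA, stained with 0.1% sulforhodamine B, read at 560 nm. System combines venular endothelium and macrophages; sampled 24 h post-dosing, fitted positively relative to DMSO control.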

Structure (SMILES) | outcome | AC50
C=C(F)C(=O)OC(C(F)(F)F)C(F)(F)F | inactive | –
OCC(F)(OC(F)(F)C(F)(OC(F)(F)C(F)(F)C(F)(F)F)C(F)(F)F)C(F)(F)F (stereo not drawn) | inactive | 4.31 µM (active)
O=S(=O)(O)C(F)(F)C(F)(F)OC(F)(F)C(F)(F)F | inactive | –
C=C(C)C(=O)OCCC(F)(F)C(F)(F)C(F)(F)C(F)(F)C(F)(F)C(F)(F)C(F)(F)C(F)(F)F | inactive | –
O=C(O)C(F)(F)OC(F)(F)C(F)(F)OC(F)(F)C(F)(F)C(F)(F)C(F)(F)F | inactive | –
O=C(O)C(F)(F)C(F)(F)C(F)(F)C(F)(F)C(F)(F)C(F)(F)C(F)(F)C(F)F | inactive | –
